# Measured values taken from PubChem BioAssay AID1159580 (chemical genetic matrix, 2015).
# The campaign covered roughly 5,500 compounds. About 2,000 (36%) were called active. Another 18% or so got no clear call; they are omitted. This is one part of the list. Values without a mark were called inactive. No stated cut-off is given here; in the data, active means normalized growth mostly below about 0.91 (no sharp cut-off); inconclusive means no clear call, values can overlap the other calls; inactive means mostly above about 0.92.
# Experiment: chemical genetic growth profiling, strain panel (AID 1159580);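 further: tested at 20 µM; growth read once vehicle control cultures reached saturation at 30 °C; 1 = growth at the plate median or of vehicle wells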
# Details: S. cerevisiae deletion strains, growth OD
# [1] = locus YJR075W, strain HOC1, stronger effect = lower value
# [2] = locus YMR263W, strain SAP30, stronger effect = lower value
# [3] = locus YNL153C, strain GIM3, stronger effect = lower value
# [4] = locus YPL055C, strain LGE1, stronger effect = lower value
# [5] = locus YDL101C, strain DUN1, stronger effect = lower value
# [6] = locus YHR030C, strain SLT2, stronger effect = lower value
smiles,measurement,setting,value
O=C1c2ccccc2-c2n[nH]c3cccc1c23,normalized growth,"locus YAL040C, strain CLN3, stronger effect = lower value",0.674 (active)
same,normalized growth,"locus YDR363W, strain ESC2, stronger effect = lower value",0.906
same,normalized growth,"locus YER002W, strain NOP16, stronger effect = lower value",0.982
same,normalized growth,[1],0.827 (active)
same,normalized growth,[2],0.981
same,normalized growth,[3],0.345 (active)
same,normalized growth,"locus YNL175C, strain NOP13, stronger effect = lower value",0.621 (active)
same,normalized growth,"locus YNL197C, strain WHI3, stronger effect = lower value",0.826 (active)
same,normalized growth,"locus YNL224C, strain SQS1, stronger effect = lower value",0.654 (active)
same,normalized growth,"locus YOR083W, strain WHI5 (second series), stronger effect = lower value",0.504 (active)
same,normalized growth,[4],0.727 (active)
N/C(=N/OC(=O)c1ccccc1)c1ccc(-c2csnn2)cc1,normalized growth,"locus YAL013W, strain DEP1, stronger effect = lower value",0.998
same,normalized growth,"locus YBR229C, strain ROT2, stronger effect = lower value",0.988
same,normalized growth,[5],0.984
same,normalized growth,"locus YDL134C, strain PPH21, stronger effect = lower value",1.01
same,normalized growth,"locus YDR150W, strain NUM1, stronger effect = lower value",0.965
same,normalized growth,"locus YEL061C, strain CIN8, stronger effect = lower value",0.991
same,normalized growth,"locus YGR078C, strain PAC10, stronger effect = lower value",1
same,normalized growth,[6],1.08
same,normalized growth,"locus YHR087W, strain rtc3, stronger effect = lower value",0.993
same,normalized growth,"locus YJL187C, strain SWE1, stronger effect = lower value",1.02
same,normalized growth,"locus YJR043C, strain POL32, stronger effect = lower value",1.01
same,normalized growth,[1],1.02
same,normalized growth,"locus YLR039C, strain RIC1, stronger effect = lower value",1.03
same,normalized growth,"locus YLR058C, strain SHM2 (second series), stronger effect = lower value",1
same,normalized growth,"locus YLR085C, strain ARP6, stronger effect = lower value",1.01
same,normalized growth,"locus YLR262C, strain YPT6, stronger effect = lower value",1.01
same,normalized growth,"locus YML094W, strain GIM5, stronger effect = lower value",0.993
same,normalized growth,"locus YMR219W, strain ESC1, stronger effect = lower value",1
same,normalized growth,[2],1.03
same,normalized growth,[3],1
same,normalized growth,"locus YNL298W, strain CLA4 (second series), stronger effect = lower value",1.01
same,normalized growth,"locus YNL322C, strain KRE1, stronger effect = lower value",1.01
same,normalized growth,"locus YNR030W, strain Alg12, stronger effect = lower value",1
same,normalized growth,"locus YOL006C, strain TOP1, stronger effect = lower value",1.07
same,normalized growth,[4],0.905
same,normalized growth,"locus YPL241C, strain CIN2, stronger effect = lower value",1
same,normalized growth,"locus YPR135W, strain CTF4, stronger effect = lower value",1.04
O=S(=O)(Oc1ccc(-c2csnn2)cc1)c1ccccc1Cl,normalized growth,"locus YAR019C, strain CDC15, stronger effect = lower value",0.965
same,normalized growth,"locus YBL105C, strain PKC1, stronger effect = lower value",0.98
same,normalized growth,"locus YBR135W, strain CKS1, stronger effect = lower value",0.966
same,normalized growth,"locus YBR136W, strain MEC1, stronger effect = lower value",0.963
same,normalized growth,"locus YBR160W, strain CDC28, stronger effect = lower value",0.971
same,normalized growth,"locus YDL017W, strain CDC7, stronger effect = lower value",0.974
same,normalized growth,"locus YDL028C, strain MPS1, stronger effect = lower value",0.968
same,normalized growth,[5],0.956
same,normalized growth,"locus YDL108W, strain KIN28, stronger effect = lower value",0.967
same,normalized growth,"locus YDL132W, strain cdc53, stronger effect = lower value",0.971
same,normalized growth,"locus YDL214C, strain PRR2, stronger effect = lower value",0.939
same,normalized growth,"locus YDR052C, strain DBF4, stronger effect = lower value",0.978
same,normalized growth,"locus YDR054C, strain cdc34, stronger effect = lower value",0.979
same,normalized growth,"locus YDR226W, strain ADK1, stronger effect = lower value",0.969
same,normalized growth,"locus YDR477W, strain SNF1, stronger effect = lower value",0.94
same,normalized growth,"locus YER123W, strain YCK3, stronger effect = lower value",0.915
same,normalized growth,"locus YER133W, strain GLC7, stronger effect = lower value",0.939
same,normalized growth,"locus YFL009W, strain cdc4, stronger effect = lower value",0.973
same,normalized growth,"locus YFL029C, strain CAK1, stronger effect = lower value",0.963
same,normalized growth,"locus YFR003C, strain YPI1, stronger effect = lower value",0.972
same,normalized growth,"locus YFR019W, strain FAB1, stronger effect = lower value",0.913
same,normalized growth,"locus YFR028C, strain CDC14, stronger effect = lower value",0.957
same,normalized growth,"locus YGR040W, strain KSS1, stronger effect = lower value",0.934
same,normalized growth,"locus YGR052W, strain FMP48, stronger effect = lower value",0.969
same,normalized growth,"locus YGR092W, strain DBF2, stronger effect = lower value",0.935
same,normalized growth,[6],0.907
same,normalized growth,"locus YHR079C, strain IRE1, stronger effect = lower value",0.929
same,normalized growth,"locus YHR082C, strain KSP1, stronger effect = lower value",0.948
same,normalized growth,"locus YHR205W, strain SCH9, stronger effect = lower value",0.946
same,normalized growth,"locus YIL147C, strain SLN1, stronger effect = lower value",0.968
same,normalized growth,"locus YJL095W, strain BCK1, stronger effect = lower value",0.936
same,normalized growth,"locus YJL128C, strain PBS2, stronger effect = lower value",0.938
same,normalized growth,"locus YJL157C, strain FAR1, stronger effect = lower value",0.947
same,normalized growth,"locus YJR016C, strain ILV3, stronger effect = lower value",0.978
same,normalized growth,"locus YJR066W, strain TOR1 (second series), stronger effect = lower value",0.909
same,normalized growth,"locus YJR066W, strain TOR1, stronger effect = lower value",0.921
same,normalized growth,"locus YKL048C, strain ELM1, stronger effect = lower value",0.988
same,normalized growth,"locus YKL067W, strain YNK1, stronger effect = lower value",0.933
same,normalized growth,"locus YKL101W, strain HSL1, stronger effect = lower value",0.951
same,normalized growth,"locus YKL193C, strain SDS22, stronger effect = lower value",0.967
same,normalized growth,"locus YKL203C, strain TOR2, stronger effect = lower value",0.989
same,normalized growth,"locus YLR113W, strain HOG1, stronger effect = lower value",0.854 (active)
same,normalized growth,"locus YLR133W, strain CKI1, stronger effect = lower value",0.947
same,normalized growth,"locus YLR403W, strain SFP1, stronger effect = lower value",0.927
same,normalized growth,"locus YML070W, strain DAK1, stronger effect = lower value",0.922
same,normalized growth,"locus YMR001C, strain CDC5, stronger effect = lower value",0.968
same,normalized growth,"locus YMR205C, strain PFK2 (second series), stronger effect = lower value",0.941
same,normalized growth,"locus YMR277W, strain FCP1, stronger effect = lower value",0.965
same,normalized growth,"locus YNL006W, strain LST8, stronger effect = lower value",0.981
same,normalized growth,"locus YNL020C, strain ARK1, stronger effect = lower value",0.973
same,normalized growth,"locus YNL161W, strain CBK1, stronger effect = lower value",0.969
same,normalized growth,"locus YNL183C, strain NPR1, stronger effect = lower value",0.896
same,normalized growth,"locus YNL207W, strain RIO2, stronger effect = lower value",0.971
same,normalized growth,"locus YNL222W, strain SSU72, stronger effect = lower value",0.975
same,normalized growth,"locus YNL307C, strain MCK1 (second series), stronger effect = lower value",0.96
same,normalized growth,"locus YOL078W, strain AVO1, stronger effect = lower value",0.974
same,normalized growth,"locus YOL136C, strain PFK27, stronger effect = lower value",0.916
same,normalized growth,"locus YOR061W, strain CKA2, stronger effect = lower value",0.923
same,normalized growth,"locus YOR119C, strain RIO1, stronger effect = lower value",0.964
same,normalized growth,"locus YOR231W, strain MKK1, stronger effect = lower value",0.906
same,normalized growth,"locus YOR329C, strain SCD5, stronger effect = lower value",0.966
same,normalized growth,"locus YPL031C, strain PHO85, stronger effect = lower value",0.946
same,normalized growth,"locus YPL153C, strain RAD53, stronger effect = lower value",0.956
same,normalized growth,"locus YPL204W, strain HRR25, stronger effect = lower value",0.931
same,normalized growth,"locus YPL209C, strain IPL1, stronger effect = lower value",0.975
same,normalized growth,"locus YPL256C, strain CLN2, stronger effect = lower value",0.881
same,normalized growth,"locus YPR025C, strain CCL1, stronger effect = lower value",0.968
same,normalized growth,"locus YPR106W, strain ISR1, stronger effect = lower value",0.961
same,normalized growth,"locus YPR111W, strain DBF20, stronger effect = lower value",0.964
same,normalized growth,"strain NNK1, stronger effect = lower value",0.96
same,normalized growth,"strain TSCII, stronger effect = lower value",0.995
